Source: PubChem
Compounds with a hit are over-represented: about 6% of the library has one in this group of screens.
D1 ag: Allosteric Agonists of the Human D1 Dopamine Receptor: qHTS; HEK293 T-REx D1 cells, calcium flux, agonist mode; activation, % at 2 µM; AID 504660, 2011; hit rate 1% among 360,000; D(1A) dopamine receptor (Homo sapiens), P21728; in the data active = activation above about 30%; note: 0% is about no effect
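Inducible HEK293 T-REx D1 cells, force-coupled to calcium signalling, were plated at 4000 cells/well with tetracycline and held overnight at 30 C. After no-wash calcium dye loading, compound-evoked calcium rise over 180 s flagged agonists.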
D1 PAM: Potentiators of Human D1 Dopamine Receptor: qHTS; HEK293 TREx D1 cells, calcium flux, dopamine EC20 potentiation; potentiation, % at 10 µM; hit rate 0.036% among 360,000; in the data active = potentiation above about 30%; note: 0% is about no effect
D1 antagonist: Antagonist of Human D 1 Dopamine Receptor: qHTS; HEK293 TREx D1 cells, calcium flux, dopamine EC80; hits give low values; activity change, negative = inhibition, % at 10 µM; hit rate 3.2% among 360,000; AID 504652, 2011; in the data active = activity change below about -30%; note: % is set by controls: 0 for no effect and ±100 for the full control effect
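Antagonism measured as reduced calcium response to an EC80 dopamine addition following 180 s compound pre-read; cells were inducible HEK293 Trex D1 plated overnight at 30 C, read kinetically at 1 cycle/sec.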
DRD3 agonist: qHTS of D3 Dopamine Receptor Agonist: qHTS; D3R DiscoveRx beta-arrestin cells, luminescence, 90 min; hit rate 0.58% among 410,000; AID 652048, 2013; max activation, %; D(3) dopamine receptor (Homo sapiens), P35462; in the data active = max activation above about 30%; note: 0% is about no effect
Target sequence (P35462 whole entry, looked up): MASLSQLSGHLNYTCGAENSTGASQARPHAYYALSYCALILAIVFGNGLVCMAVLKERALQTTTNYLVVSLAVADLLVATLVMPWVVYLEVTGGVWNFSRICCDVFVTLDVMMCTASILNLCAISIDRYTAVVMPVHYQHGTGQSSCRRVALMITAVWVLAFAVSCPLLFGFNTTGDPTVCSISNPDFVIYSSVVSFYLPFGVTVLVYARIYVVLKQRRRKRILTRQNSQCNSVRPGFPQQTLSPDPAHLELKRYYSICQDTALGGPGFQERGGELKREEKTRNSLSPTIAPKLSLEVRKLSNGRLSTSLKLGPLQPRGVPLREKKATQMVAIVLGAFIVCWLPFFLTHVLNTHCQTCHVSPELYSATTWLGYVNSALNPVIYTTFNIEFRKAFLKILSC
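Agonist-mode cell screen: cells plated at 1500/well and incubated overnight at 37 °C, then exposed to library compounds for 90 min at 37 °C. Detection reagent was added for 30–60 min at room temperature, and luminescence was read.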
DRD3 antagonist: qHTS of D3 Dopamine Receptor Antagonist: qHTS; D(3) dopamine receptor (Homo sapiens), P35462; D3R cells, DiscoveRx beta-arrestin luminescence, antagonist mode; hits give low values; max response, negative = inhibition, %; hit rate 2.5% among 360,000; AID 652054, 2013; in the data active = max response below about -50%; inconclusive = no clear call, values can overlap the other calls; note: % is set by controls: 0 for no effect and ±100 for the full control effect
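Cells expressing the human receptor were seeded at 1500 cells/well, incubated overnight at 37 degrees C in 5% CO2, then exposed to library compounds with dopamine controls for 90 minutes at 37 degrees C before luminescent detection.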
* = called active by the depositor; ? = inconclusive; . = no result shown; ! = repeats disagree.

SMILES | D1 ag | D1 PAM | D1 antagonist | DRD3 agonist | DRD3 antagonist
CCCCN1CCc2c(c3ccccc3n2Cc2ccccc2)C1 | 0.2 | -11.8 | 23.6 | -21.3 | -93.3*
CN(C)c1cccc(CNC(=O)c2ccc3sc([C@@H]4O[C@H](CO)[C@H](O)[C@H](O)[C@H]4O)nc3c2)c1 | . | . | . | -15.5 | -101.1*
CC(C)(C)NS(=O)(=O)c1cccc(S(=O)(=O)c2cccc(S(=O)(=O)NC(C)(C)C)c2)c1 | 5.4 | -0.1 | -39.2* | -9.7 | -122.5*
CC(NN)c1ccccc1 (configuration not stated) | . | . | . | -3.9 | .
CCOC(=O)c1sc(NS(=O)(=O)c2ccccc2Cl)nc1C | 0.5 | -4.8 | . | -7.5 | -70.0*
Cc1nc2ncnn2c(C)c1CCC(=O)N1CCN(c2ccccc2)CC1 | -1.1 | -2.8 | 18.8 | -4.6 | .
CCN1CCN(CCC(=O)Nc2ccccc2OC)CC1 | 1.9 | -3.5 | 1.1 | -5.2 | ?
O=C(NCCS(=O)(=O)N1CCN(c2ccc(F)cc2)CC1)c1ccco1 | 1.8 | 0.8 | -42.3* | -23.9 | ?
O=C(NC(=S)Nc1nc(-c2ccccc2)cs1)c1cccnc1 | 12.6 | 9.7 | -0.1 | 7.4 | -11.7
COc1ccc(CNC(=O)Cc2c(C)c3c(cc(C)c4c(C)c(C)oc43)oc2=O)cc1 | 0.3 | -1.0 | -1.1 | -11.9 | .
c1ccc(Cn2nnc3c(NCCN4CCOCC4)ncnc32)cc1 | 2.5 | -17.2 | -30.8* | 0.1 | 17.1
O=C(NCCN1CCC(n2c(=O)[nH]c3ccccc32)CC1)c1cccnc1Cl | . | . | . | -17.6 | -68.7*
S=c1[nH]nc(-c2ccc(Br)o2)n1Cc1ccccc1 | 1.0 | -0.9 | 4.2 | -36.7 | -81.7*
Cc1ccccc1OCC(=O)OCC(=O)c1ccc[nH]1 | 2.1 | -5.9 | -31.7* | -2.6 | -0.4
CC(=O)Nc1ccc(NC2=C(Cl)C(=O)c3ccccc3C2=O)cc1 | 4.4 | -9.9 | -58.1* | -12.7 | -101.5*
CCCC(=O)c1ccc(OCc2cn(CC(=O)c3ccc(O)cc3)nn2)cc1 | . | . | . | -20.5 | -17.9
CCOC(=O)CSc1nc2ccccc2c(=O)n1CCc1ccc(OC)c(OC)c1 | 11.7 | -0.4 | 6.6 | 3.3 | .
CCOC(=O)c1ccccc1NC(=O)Cn1c(=O)n(CCC(=O)NCc2ccccc2OC)c(=O)c2ccccc21 | -0.4 | -0.1 | -1.0 | -6.2 | .
C/C(=C\c1ccccc1)CN1CCC(C(=O)N2CCCCC2)CC1 | 6.0 | -1.2 | -0.7 | -12.4 | -56.8*
COc1ccc(C(CNC(=O)c2ccc(-c3ccccc3Cl)o2)N2CCCC2)cc1 (configuration not stated) | . | . | . | -2.4 | -121.0*
COc1ccccc1CN1CCNC(=O)C1=O | -1.3 | -0.9 | 4.2 | 3.6 | .
CCOC(=O)c1c(O)c2c(n(Cc3ccco3)c1=O)CCCC2 | 0.3 | -1.4 | -2.0 | 43.6* | 57.6
CC1CCN(Cc2cnc(Cl)s2)CC1 | 2.1 | -4.9 | 1.4 | 4.3 | -14.6
Cc1ccc(OCCCC(=O)Nc2ccc(Br)cc2)cc1 | 5.2 | -12.7 | -66.9* | 3.6 | 1.4
COc1cccc(C(=O)NC2CCCN(C3Cc4ccccc4C3)C2)c1OC (configuration not stated) | -0.6 | -7.5 | 13.2 | -3.3 | -92.6*
SMILES | D1 ag | D1 PAM | D1 antagonist | DRD3 agonist | DRD3 antagonist
O=C(Nc1ccccc1Cc1ccccc1)c1ccccc1NS(=O)(=O)c1ccc(Cl)s1 | 28.3 | -6.6 | -59.7* | 15.8 | -11.4
NC(=O)CC(NC(=O)c1ccccc1)c1ccc(NCCOc2ccccc2)c([N+](=O)[O-])c1 (configuration not stated) | 2.6 | -9.7 | -34.6* | -8.3 | -15.8
COc1ccc(C(=O)Nc2ccccc2C(=O)Nc2cc(C)ccn2)cc1 | 2.1 | 12.8 | 1.8 | 2.5 | -63.5*
COC(=O)c1nnn(CC(=O)NC(=O)Nc2cccc(C)c2C)c1C(=O)OC | 49.7*! | 2.4 | -4.9 | 2.1 | 23.5
Cc1ccccc1OCC(=O)OCC(=O)c1ccc(OCc2ccccc2)cc1 | 54.6* | -3.8 | 16.3 | 2.5 | -2.5
CC(=O)c1ccc(N(CC(=O)NC2CCCC2)C(=O)CCC(=O)Nc2cc(C)on2)cc1 | 0.8 | -7.1 | -36.4* | -8.5 | -26.1
Clc1ccc(CN2C3=NCCCN3c3ccccc32)cc1Cl | 15.4 | -0.5 | 3.6 | -0.1 | -5.6
Clc1ccc(CN2C3=NCCCN3c3ccccc32)cc1 | 71.6* | -9.2 | -60.3* | 5.4 | -6.3
Cc1cc(Cl)ccc1OCC(=O)Nc1ccc2oc(=O)ccc2c1 | 7.6 | -10.9 | -29.2 | -8.5 | -15.2
O=C(NCCN1CCC(n2c(=O)[nH]c3ccccc32)CC1)C(c1ccccc1)c1ccccc1 | . | . | . | -15.7 | -78.3*
Cc1cc(C(=O)CSc2n[nH]c(N)n2)c(C)n1-c1ccc(F)cc1 | -3.1 | -6.0 | 16.5 | -3.6 | -26.2
C=Cc1ccc(Cn2c(=O)n(C)c(=O)c3sccc32)cc1 | 15.7 | -1.9 | -34.3* | -1.1 | -3.3
N#C/C(=C/c1ccc(Sc2nc3ccccc3[nH]2)o1)c1cccc(F)c1 | 8.4 | -1.2 | -5.3 | 2.4 | 5.8
COc1cc(-c2nc3ncccn3c2Nc2ccc(C)cc2C)ccc1O | 28.7 | 0.1 | -9.2 | -24.0 | .
CC(=O)c1cc2c(cc1NC(=O)CSc1nc3ccccc3o1)OCO2 | 2.1 | 7.3 | -35.5* | -1.0 | 30.8
CCC(C(=O)NC(C)(C)C)n1c(-c2ccc(C)cc2)nc2ccccc21 (configuration not stated) | . | . | . | 52.7* | 0.0
CN(C)CC(=O)Nc1cc(C(F)(F)F)ccc1Cl | 3.6 | -0.1 | 3.5 | -11.6 | -58.2*
CC[C@]12c3[nH]c4cc(-c5ccco5)ccc4c3CCN1C(=O)[C@@H](CC(=O)NCC13CC4CC(CC(C4)C1)C3)C[C@@H]2C(=O)N1CCN(C(=O)c2ccco2)CC1 | . | . | . | -0.4 | -7.2
Cn1c(=O)n(Cc2ccccc2)c2ccccc21 | -0.2 | 2.4 | 7.8 | -6.6 | 16.6
COc1ccccc1NC(=S)NNC(=O)c1cc(C)nn1C | 2.2 | -1.5 | 2.8 | -2.1 | -70.3*
COc1ccccc1/C=C1\SC(N2CCC(C)CC2)=NC1=O | 0.1 | -2.7 | -5.4 | -24.4 | -65.5*
O=C(NC1CCCC1)c1sc(=S)n2c1[nH]c(=O)c1ccccc12 | 28.7 | -7.6 | -4.3 | 1.5 | 21.6
COc1ccc(NC(=O)c2sc3nc(C)c(C(=O)Nc4ccc(C)cc4C)c(-c4ccc(C)o4)c3c2N)cc1 | 15.2 | -1.4 | 7.3 | -2.1 | .
COc1cc(OC)cc(C(=O)NCCc2csc(-c3cccc(C)c3)n2)c1 | 2.2 | -3.6 | -12.0 | -10.4 | .
CCN(CC)S(=O)(=O)c1nnc(NC(=O)c2ccccc2Cl)s1 | 0.9 | -0.6 | -5.8 | -9.9 | .
